“And” between values parts separate entries of the source, which are not always exact repeats. Equal entries are not always repeated. Records with an inconclusive call do not appear. A structure can be active in one record and inactive in another. The source made the active and inactive calls. The call rests on the fitted dose curve; in most records, active means well fitted cell-killing curve with a large enough effect in the repeat runs; inconclusive means weak or mixed curves; inactive means flat fitted curve, though single readings scatter. Starred links: 1 amine or outer side, 2 acyl side, 3 side chain; linkers in the order of their positions; H or OH if unused. Positions of bridges follow the written chain, without caps; N, C: chain ends. Non-standard residues stand in square brackets, D forms with d. Residues, ends and D or L forms follow the SMILES beside them. Chains are numbered I, II in the order given. Actinocin(9to1) = Cc1c2oc3c(C)ccc(C(=O)[*:1])c3nc-2c(C(=O)[*:2])c(N)c1=O; NMeV = CN[C@H](C(=O)O)C(C)C; Sar = CNCC(=O)O
test: qHTS RealTime-Glo MT Cell Viability Assay in HepG2 cells - 8 hour (AID 1224873); details: RealTime-Glo luminescence; series mostly up to 76.8 µM; viability change, negative = cytotoxic: at the top concentration; further: nearly all actives have a fitted effect of over 55% in size
From the text: National Center for Advancing Translational Sciences [NCATS]
NIH Chemical Genomics Center [NCGC]
U.S. Environmental Protection Agency [EPA]
National Institutes of Environmental Health Sciences [NIEHS]
National Toxicology Program [NTP]
U.S. Food and Drug Administration [FDA]
Measure of cell viability is critical in the cell-base assay. Analysis of cell viability is necessary for the characterization of cell responses to cytotoxic drugs and environmental stress. A RealTime-Glo MT Cell Viability Assay to monitor cell viability in real time of continues cell culture during 40 hours of compound treatment was used to screen Tox21 10K library compounds in HepG2 cells. The RealTime-Glo MT Cell Viability Assay is a nonlytic, homogeneous, bioluminescent method to measure cell viability in real time using a simple, plate-based method. The assay involves adding NanoLuc luciferase and a cell-permeant prosubstrate to cells in culture. Viable cells reduce the proprietary prosubstrate to generate a substrate for NanoLuc luciferase. This substrate diffuses from cells into the surrounding culture medium, where it is rapidly used by the NanoLuc Enzyme to produce a luminescent signal. The signal correlates with the number of viable cells, making the assay well suited for cytotoxicity studies.
Tox21 Assay Protocol Summary:
The mixture of HepG2 cell suspension and reagents were dispensed at 600cells/6 ul/well in 1536-well tissue culture treated black solid bottom plates using a Multidrop dispenser. After the assay plates were incubated at a 37 C/5% CO2 incubator for 5 hours, 23 nL of compounds dissolved in DMSO, positive and negative controls was transferred to the assay plate by a pintool work station. The plates were incubated at 37 C for 40 hours. The luminescence intensity were measured at 0h, 8h, 16h, 24h, 32h and 40h time points using ViewLux plate reader during compound treatment.
On the % scale 0 is the no-effect control and ±100 the full control effect; potency means the concentration at half of the fitted maximal effect.

SMILES	viability change, negative = cytotoxic	Potency
CO[Si](OC)(OC)c1ccccc1	-3.68% (inactive)	
COc1ccc(CCN2CCC(Nc3nc4ccccc4n3Cc3ccc(F)cc3)CC2)cc1		35.4 µM (active) and 23.9 µM (active)
Clc1ccc2c(c1)C(N1CCNCC1)=Nc1ccccc1O2		inactive
CN(C)c1ccc2nc3ccc(=[N+](C)C)cc-3sc2c1		9.39 µM (active) and 19.5 µM (active) and 19 µM (active)
NC(N)=Nc1nc(CSCC/C(N)=N/S(N)(=O)=O)cs1		inactive
O=S(=O)(O)c1ccc2nc(-c3ccccc3)[nH]c2c1		inactive
CC(C)(C)c1ccccc1	0.772% (inactive)	
Cc1cccc([N+](=O)[O-])c1C(=O)O	-1.61% (inactive)	
CCC(C)(Oc1ccc(C2(c3ccc(OC(C)(CC)C(=O)O)cc3)CCCCC2)cc1)C(=O)O (stereo not given)	9.12% [at 35.3 µM] (inactive)	
O=C(Nc1ccccc1SSc1ccccc1NC(=O)c1ccccc1)c1ccccc1	-13.1% (inactive)	
NC(Cc1ccc(Cl)cc1)C(=O)O (stereo not given)	-7.98% [at 0.29 µM] (inactive)	
NC(N)=NC(=O)Cc1c(Cl)cccc1Cl	0.674% [at 35.3 µM] (inactive)	
O=C1CC2(CCCC2)CC(=O)N1CCCCN1CCN(c2ncccn2)CC1		inactive
NC12CC3CC(CC(C3)C1)C2	2.8% [at 35.3 µM] (inactive)	
CN1C(=O)c2ccc([N+](=O)[O-])cc2C1=O	-0.177% (inactive)	
C=C(C)C1CC=C(C)C(OC(C)=O)C1 (stereo not given)		inactive
CCN1CCCC1CNC(=O)c1cc(S(=O)(=O)CC)c(N)cc1OC (stereo not given)	1.03% [at 35.3 µM] (inactive)	
Cc1ccc(-c2cc(C(F)(F)F)nn2-c2ccc(S(N)(=O)=O)cc2)cc1		48.8 µM (active) and 49 µM (active) and inactive
NCCCCCC(=O)O	-7.75% [at 35.3 µM] (inactive)	
Cc1cc(Cc2cc(C)cc(C(C)(C)C)c2O)c(O)c(C(C)(C)C)c1		38.9 µM (active)

SMILES	viability change, negative = cytotoxic	Potency
c1cnc2cc3c(cc2n1)C1CNCC3C1	-0.357% [at 35.3 µM] (inactive)	
Cc1c2oc3c(C)ccc(C(=O)N[C@@H]4C(=O)N[C@H](C(C)C)C(=O)N5CCC[C@H]5C(=O)N(C)CC(=O)N(C)[C@@H](C(C)C)C(=O)O[C@@H]4C)c3nc-2c(C(=O)N[C@@H]2C(=O)N[C@H](C(C)C)C(=O)N3CCC[C@H]3C(=O)N(C)CC(=O)N(C)[C@@H](C(C)C)C(=O)O[C@@H]2C)c(N)c1=O (I: T[dV]P[Sar][NMeV] / II: T[dV]P[Sar][NMeV]; ester I:1-I:C, II:1-II:C; linker I:N-II:N via Actinocin(9to1))		9.5 µM (active) and 10.7 µM (active)
CCCCCCCCCCCCCC[P+](CCCC)(CCCC)CCCC		38.7 µM (active) and 17.4 µM (active)
CC(N)=O	4.24% [at 200 µM] (inactive)	
Cc1scc2c1N(C(=O)CN1CCN(C)CC1)c1ccccc1NC2=O	2.89% [at 35.3 µM] (inactive)	
CC1=CC(=O)c2ccccc2C1=O		38.9 µM (active)
Oc1c(Cl)cc(Cl)c(Cl)c1Cc1c(O)c(Cl)cc(Cl)c1Cl	0.903% [at 35.3 µM] (inactive)	
CCOC(=O)C(C)C(C)=O (stereo not given)	-0.68% (inactive)	
CC[C@]1(O)C[C@@H]2CN(CCc3c([nH]c4ccccc34)[C@@](C(=O)OC)(c3cc4c(cc3OC)N(C)[C@H]3[C@@](O)(C(=O)OC)[C@H](OC(C)=O)[C@]5(CC)C=CCN6CC[C@]43[C@@H]65)C2)C1		inactive
O=C(OCc1ccccc1)c1ccc(O)cc1		inactive
c1ccc2n[nH]nc2c1		inactive
CC(C)(C)NCC(O)c1cc(O)cc(O)c1 (stereo not given)	-1.32% [at 35.3 µM] (inactive)	
c1ccc2c(c1)-c1cccc3c1c-2cc1ccccc13		inactive
CC(=O)CC(C)=O	3.53% (inactive)	
Cc1cc(C(C)(C)C)c(O)c(C(C)(C)C)c1		inactive
CC(C)CCOC(=O)c1ccc(N(C)C)cc1	-11.8% [at 35.3 µM] (inactive)	
CCC(=O)/C=C/C1C(C)=CCCC1(C)C (stereo not given)		inactive
O=C1Nc2ccccc2C1(c1ccc(O)cc1)c1ccc(O)cc1		inactive
CC[C@@H](N)CO	3.76% (inactive)	
CC(C)(C)c1cc(C(C)(C)C)c(O)c(C(C)(C)C)c1		inactive

Source: PubChem BioAssay (Tox21)
